p53ts 32C tox – kills p53ts cells at the permissive temperature | H1299-p53A138V at 32C, ATP luminescence viability, 24 h | Potency, µM (titrated, usually from 46.1 µM), actives largely listed as cytotoxic | 0.93% of 130,000 active; also: nearly all actives have a fitted effect of over 55% in size
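Cells: H1299 p53ts (A138V), 600/well, pre-incubated 16–30 h at 37C. Cpd up to 46 uM, 24 h, 32C. Readout: ATPlite luminescence, 20 min RT. Normalization: DMSO vs tamoxifen 100 uM. AC50 by Hill equation.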
IkB sig inh – suppresses IkB signaling in ABC-DLBCL reporter cells. ABC-DLBCL IkBa-CBG/CBR dual luciferase ratio, 4 h; response scale: scaled: untreated 0%, proteasome inhibitor 100%. Potency, µM (series often up to 57.1 µM). 0.04% of 110,000 active. AID 445; active = well fitted curve in the direction sought with a large enough effect in the signal ratio, not every such curve was filed as active; inconclusive = small, poorly fitted or top-dose-only effect, or a change in a side signal; the % refers to the signal ratio;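 also: the direction sought is a rising ratio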
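Curves were fitted separately to fusion (green), unfused (red) and ratio luminescence, then classed by r2, magnitude and activity. Cells: OCI-Ly3, 4 h compound plus doxycycline at 37C; 10 uM MG-132 defined full response.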
p53ts 39C tox – kills p53ts cells at the nonpermissive temperature; H1299-p53A138V viability at 39C, ATP luminescence, 24 h; Potency, µM (highest dose often 46.1 µM), hits mostly cytotoxic; AID 902; 1.5% of 130,000 active; also: nearly all actives have a fitted effect of over 55% in size
Peg3 imprint – induces erasure of genomic imprints in mouse ES cells. 0.02% of 110,000 active. Potency, µM (titrated, usually from 60.7 µM), hits mostly activators. mouse ES Peg3-LacZ reporter, beta-gal luminescence, 40 h. AID 1948
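Readout: BetaGlo luminescence (5 min, room temp) for LacZ from the normally silent maternal Peg3 allele in female Peg3LacZ-Neo ES cells. Cells 300/well, 40 h, 37C, 5% CO2. Data normalized per plate to negative controls.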
Of the large screens only hits and unclear results are named; the others gave an inactive call; ! = not confirmed by another sample. Only some compounds are listed: those with a hit (about 1.7% of all), similar ones and a draw of the others. Unless noted, calls follow the shape of the dose curve; as a rule, active = well fitted curve in the direction sought with a large enough effect; inconclusive = small, poorly fitted or top-dose-only effect, or another doubt; inactive = no such curve, though single readings can be large; an effect the other way counts as inactive or inconclusive.

COc1ccc2c(c1)C(c1ccccc1C)CC(=O)O2 (configuration not stated)	none (no result: p53ts 32C tox, IkB sig inh, p53ts 39C tox)
COC(=O)c1c(SCC(=O)Nc2cc(C)cc(C)c2)[nH]c2ccccc2c1=O	p53ts 32C tox inconclusive, IkB sig inh inconclusive, p53ts 39C tox 13µM
COc1ccc(C(=O)Nc2noc3ccccc23)cc1	p53ts 32C tox 3.2µM, IkB sig inh inconclusive, p53ts 39C tox 6.3µM
COc1cc(OC)c(NC(=O)CCCn2nc(C)c3sc4ccccc4c3c2=O)cc1Cl	p53ts 39C tox 12.6µM
Fc1ccc(Nc2ccnc(-c3ccc4c(c3)OCO4)n2)cc1	Peg3 imprint inconclusive
Cc1cc2c(cc1Cl)C(c1ccc3c(c1)OCO3)CC(=O)O2 (configuration not stated)	none (no result: p53ts 32C tox, IkB sig inh, p53ts 39C tox)
CCN(c1ccccc1)C(CNS(=O)(=O)c1ccccc1)c1ccccc1 (configuration not stated)	p53ts 39C tox inconclusive
CC1CCCCN1C(=O)CSc1c2c(nc3cc(Cl)ccc13)CCCC2 (configuration not stated)	IkB sig inh inconclusive, p53ts 39C tox 13µM
O=c1cc(-c2ccccc2)[nH]c2nc3ccccc3n12	p53ts 32C tox 2µM, IkB sig inh inconclusive, p53ts 39C tox 2µM
COc1cc(CNC(=O)CCCCCCC(C)C)ccc1O	none
CN(C(=O)c1ccccc1)c1nc2ccccc2s1	p53ts 32C tox 10µM, IkB sig inh inconclusive, p53ts 39C tox 12.6µM
O=c1cnc2cnc(Nc3ccccc3)nc2n1CCc1ccccc1	none
COCCNC(=O)CSc1nnc(NC(=O)Nc2ccc(C)cc2)s1	p53ts 32C tox 11µM, p53ts 39C tox inconclusive
CCCCC(=O)Nc1c(C(=O)N2CCN(c3ccccc3)CC2)oc2ccccc12	IkB sig inh inconclusive, p53ts 39C tox 15.8µM
Cc1cc(C)c(NC(=O)Cn2c(=O)n(Cc3ccc4c(c3)OCO4)c(=O)c3ccccc32)c(C)c1	none
COc1c(Cl)cc(C(=O)Nc2cccc(-c3nc4ccccc4[nH]3)c2)cc1Cl	p53ts 32C tox inconclusive, IkB sig inh inconclusive, p53ts 39C tox 13µM
Oc1c(Br)cc(Br)c2cccnc12	p53ts 32C tox inconclusive, p53ts 39C tox 7.94µM (no result: IkB sig inh)
CCCCCCCCC(=O)NCc1cc(OC)c(O)cc1I	IkB sig inh inconclusive, p53ts 39C tox 32µM
CCCC(=O)c1cc(O)c(O)cc1O	none
Cc1ccc(C)c(CN2C(=O)c3ccccc3S(=O)(=O)c3ccc(C(=O)NCCCN4CCCC(C)C4)cc32)c1 (configuration not stated)	IkB sig inh inconclusive, p53ts 39C tox inconclusive
O=C(c1cc2ccccc2o1)c1cccs1	none
O=C(COc1ccc(Cl)cc1)Nc1ccc(Cl)cn1	none
CS/C(N)=C(C#N)/C(C#N)=C(\N)SC	none (no result: p53ts 32C tox, IkB sig inh, p53ts 39C tox)
Cc1ccc2nc(-c3cccc(N)c3)[nH]c2c1	p53ts 32C tox 14.1µM, p53ts 39C tox 11.2µM (no result: IkB sig inh, Peg3 imprint)
Cc1cn2c(=O)cc(COC(=O)c3cccc(NC(=O)c4ccc(C(C)(C)C)cc4)c3)nc2s1	p53ts 32C tox 2.51µM, IkB sig inh inconclusive, p53ts 39C tox 3.16µM
Oc1c(CN2CCN(c3ccccc3)CC2)cc(Br)c2cccnc12	p53ts 39C tox inconclusive
O=C(CCS(=O)(=O)c1nc(-c2ccc3c(c2)OCO3)cc(C(F)(F)F)n1)Nc1ccc(F)cc1F	IkB sig inh inconclusive, Peg3 imprint inconclusive
CC(C)(C)c1ccc(Cn2nnc3c(=O)[nH]c(C4CCN(C(=O)Cc5cccs5)CC4)nc32)cc1	p53ts 32C tox inconclusive, IkB sig inh inconclusive, p53ts 39C tox 15.8µM
CN1C2CC(OC(=O)C(CO)c3ccccc3)C[C@@H]1[C@H]1OC21 (some centres not stated)	none (no result: p53ts 32C tox, IkB sig inh, p53ts 39C tox)
CCNc1ncc2ncc(=O)n(CCOC)c2n1	Peg3 imprint inconclusive
CN(C(=O)c1ccncc1)c1nnc(-c2ccccn2)s1	none
Cc1ccc(C(=O)Nc2nc3ccc(S(C)(=O)=O)cc3s2)s1	p53ts 32C tox 10µM, p53ts 39C tox 12.6µM
COC(=O)C/C=C\[C@@H](C)[C@@H](/C=N\O[C@@H](C)CN1CCCc2nc(C)c(C)cc21)OC	none (no result: IkB sig inh, Peg3 imprint)
O=C1CC(c2ccc3c(c2)OCO3)Sc2nc3ccccc3n21 (configuration not stated)	p53ts 32C tox 13µM, IkB sig inh inconclusive, p53ts 39C tox 13µM
Cc1cc2nc(-c3ccc(SCC(=O)N4CCOCC4)nc3)[nH]c2cc1C	p53ts 32C tox 6.31µM, IkB sig inh inconclusive, p53ts 39C tox 7.94µM
Cc1ccccc1C1CC(=O)Oc2cc(C)c(Br)c(C)c21 (configuration not stated)	none (no result: p53ts 32C tox, IkB sig inh, p53ts 39C tox)
Cc1cccc(N(C)C(CNS(=O)(=O)c2ccccc2)c2ccccc2)c1 (configuration not stated)	IkB sig inh inconclusive, p53ts 39C tox 31.6µM
Cc1ccc(S(=O)(=O)NCC(Nc2cccc(Cl)c2)c2ccccc2)cc1 (configuration not stated)	p53ts 32C tox inconclusive, IkB sig inh inconclusive, p53ts 39C tox 15.8µM
CCOc1ccc(NC(=O)c2ncn(-c3ccccc3)n2)cc1	IkB sig inh inconclusive
Cn1c(O)c(N=N/C(=N/c2ccccn2)c2ccccn2)c2cc(Br)ccc21	none (no result: IkB sig inh, Peg3 imprint)
COc1ccc(-c2nc3cnc(N4CCOCC4)nc3n(Cc3cccs3)c2=O)cc1	none
O=C(Nc1ccc(F)cc1)c1ncn(-c2ccccc2)n1	p53ts 32C tox inconclusive, IkB sig inh inconclusive, p53ts 39C tox 15.8µM
Cc1cc(C)c(C#N)c(SCC(=O)Nc2ccccc2C(N)=O)n1	p53ts 32C tox 13µM, p53ts 39C tox 2µM
Fc1cccc(CSc2nc3ccncc3[nH]2)c1	p53ts 32C tox 5µM, p53ts 39C tox 10µM
O=C(c1ccc(Cl)cc1)N1CCCCC(Sc2nnc(-c3ccc4c(c3)OCO4)o2)C1=O (configuration not stated)	p53ts 32C tox 7.9µM, p53ts 39C tox inconclusive
CCOc1ccccc1NC(=O)c1cc2ccc3cccnc3c2[nH]1	p53ts 39C tox inconclusive
CCOc1ccc2nc(N3CCN(C(=O)CS(=O)(=O)c4ccc(F)cc4)CC3)sc2c1	p53ts 32C tox 14µM, IkB sig inh inconclusive, p53ts 39C tox 6.3µM
OC(CNCc1ccco1)Cn1c2ccccc2c2ccccc21 (configuration not stated)	p53ts 32C tox inconclusive, IkB sig inh inconclusive, p53ts 39C tox 12.6µM
C[C@@]12C(=O)OC(=O)[C@@]1(C)[C@H]1CC[C@@H]2O1	IkB sig inh 3.98µM! (no result: Peg3 imprint)
CCCCC(CC)C/C=C1\CC(C(=O)OCC)Oc2ccccc21 (configuration not stated) (tested in a mixture with another compound)	none (no result: p53ts 32C tox, IkB sig inh, p53ts 39C tox)
CCc1ccc(NC(=O)Cn2c(=O)n(-c3ccc(OC)cc3)c(=O)c3ccc(C(=O)NCc4ccc(C)cc4)cc32)cc1	p53ts 32C tox 10µM, p53ts 39C tox 3.16µM
COc1ccc(NC(=O)C(=O)NCC(c2cccnc2)N2CCc3ccccc3C2)cc1 (configuration not stated)	p53ts 32C tox inconclusive, p53ts 39C tox 10µM
O=C(CC(=O)Nc1ccccn1)Nc1ccccn1	none
COc1ccc(C(=O)Nc2nnc(S(=O)(=O)N(C)c3ccc(C)cc3)s2)cc1	none
O=C(O)c1ccc2cc(-c3ccc(O)c(C45CC6CC(CC(C6)C4)C5)c3)ccc2c1	p53ts 32C tox 20µM, p53ts 39C tox inconclusive (no result: IkB sig inh)
Cc1cc(C(=O)COC(=O)c2n[nH]c3ccccc23)c(C)n1C	p53ts 32C tox 2.5µM, IkB sig inh inconclusive, p53ts 39C tox 3.2µM
Cc1cc2nc(-c3ccc(SCC(=O)N4CCN(C(=O)c5ccco5)CC4)nc3)[nH]c2cc1C	p53ts 32C tox 6.31µM, IkB sig inh inconclusive, p53ts 39C tox 5.01µM
O=S(=O)(Nc1cccc(-c2ccc(N3CCCCC3)nn2)c1)c1ccc(Cl)s1	p53ts 32C tox 10µM, IkB sig inh inconclusive, p53ts 39C tox 5µM
